High-throughput results deposited in PubChem BioAssay by several laboratories.
In the library only some 12% were active in any assay of this set; here they are far more common.
D1 allo mod: D1 CRE-luciferase signal change, two-sided – cell-based, HEK293 D1, dopamine EC30, D1 allosteric modulator project, primary screen | dopamine EC30 potentiation; actives deviate in either direction | B-score at 10 µM | hit rate 5.9% among 58,000 | AID 641, 2007;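 active means luminescence count or its row- and column-corrected plate score outside the 99.7% band of the plate's sample wells, on either side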
Target sequence (P21728 whole entry, looked up): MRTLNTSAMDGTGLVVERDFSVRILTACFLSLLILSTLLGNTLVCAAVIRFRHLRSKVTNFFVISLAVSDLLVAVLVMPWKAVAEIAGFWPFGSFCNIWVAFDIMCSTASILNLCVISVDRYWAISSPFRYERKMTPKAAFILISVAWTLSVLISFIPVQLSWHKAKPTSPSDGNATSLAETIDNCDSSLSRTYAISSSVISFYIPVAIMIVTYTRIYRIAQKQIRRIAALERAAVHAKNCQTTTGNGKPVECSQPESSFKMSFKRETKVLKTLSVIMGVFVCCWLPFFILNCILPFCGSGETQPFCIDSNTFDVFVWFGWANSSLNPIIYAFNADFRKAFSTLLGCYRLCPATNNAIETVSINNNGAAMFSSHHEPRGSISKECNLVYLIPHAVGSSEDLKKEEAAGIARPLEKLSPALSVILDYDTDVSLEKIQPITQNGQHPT
PostGolgi yeast: phenotypic screen on post-Golgi transport, primary screen. post-Golgi transport phenotypic cell assay. inhibition, % at 10 µM. hit rate 0.9% among 98,000. AID 739, 2007;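 further: yeast cells grown in 1536-well plates; yeast grown about 18 h at 30C before absorbance read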
PostGolgi ctrl: growth inhibition of yeast control strain, primary screen, counter-screen for post-Golgi transport modulator project | efflux-deficient yeast background strain, growth absorbance A615, 16 h | inhibition, % at 10 µM | hit rate 5% among 98,000
hDAT+cocaine: changed hDAT dopamine uptake under cocaine IC80, either direction, primary screen, cocaine antagonist project, cell-based, LLC-PK1 hDAT, [14C]-dopamine uptake, MLSMR; hit rate 1.3% among 110,000; AID 449768, 2010; LLC-PK1 hDAT cells, [14C]-dopamine uptake with cocaine IC80; actives deviate in either direction; B-score at 10 µM; Sodium-dependent dopamine transporter (Homo sapiens), Q01959;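 active means Z score or B-score, a plate-position-corrected score, falls beyond the plate's 99.7% confidence bounds, in either direction; inactive means both scores lie inside the 99.7% bounds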;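 further: scored against the spread of the other compound wells on the same plate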
PLAP activator: PLAP enzyme activators, biochemical, luminescence, HTS; hit rate 1.2% among 96,000; activation fold at 20 µM; purified PLAP enzyme, luminescent substrate read-out; stronger effect = higher value; Alkaline phosphatase, placental type (Homo sapiens), P05187; in the data active means activation fold above about 2
Cav3 T inh: Cav3.2 calcium influx blockers – cell-based, Fluo-4 calcium fluorescence, FDSS, MLSMR library, primary screen. Voltage-dependent T-type calcium channel subunit alpha-1H (Homo sapiens), O95180. Cav3.2-expressing cells; stronger effect = lower value. B-score at 10 µM. hit rate 4% among 100,000. AID 449739, 2010;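 active means single-dose well whose peak fluorescence ratio is a statistical outlier from its plate by either plate-standardised score or position-corrected B-score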
An asterisk follows results filed as active; . = no result shown. Unless noted, no stated cut-off is given here; in the data, active means inhibition above about 30%; inactive means the rest.

SMILES	D1 allo mod	PostGolgi yeast	PostGolgi ctrl	hDAT+cocaine	PLAP activator	Cav3 T inh
COc1ccc(N(C)S(=O)(=O)c2c(C)[nH]c(=O)[nH]c2=O)cc1	-0.18	0	11	-1.2	0.9	1.9
COc1ccc(C2C(C#N)=C3NC(=O)c4c(sc5c4CCCCC5)N3C3=C2C(=O)CC(C)(C)C3)cc1 (stereo not drawn)	.	7	36*	2.3*	1.3	-2.2
CCN(CC)C(C)C(=O)NCC1(c2ccccc2)CCOCC1 (stereo not drawn)	.	.	.	-0.44	.	0.54
CCN(CC)c1ccc(C2C(C(=O)OC(C)C)C(=O)CC(C)(O)C2C(=O)OC(C)C)cc1 (stereo not drawn)	.	9	-3	1.1	1	-5.7*
CCc1nc(N[C@@H](CC(C)C)C(=O)O)c2oc3ccccc3c2n1	.	-1	10	-0.48	1.2	0.73
Cc1ccc(S(=O)(=O)C(C#N)c2nc3ccccc3nc2N2CC(C)OC(C)C2)cc1C (stereo not drawn)	0.8	15	13	-0.21	1.4	-4.2*
CN1CCc2nc(NC(=O)c3cccc(OC(F)F)c3)sc2C1	.	-3	4	-0.76	1.2	-0.32
Cc1ccccc1N1CCN(c2ncnc3c2cnn3Cc2ccc(Cl)cc2)CC1	-0.26	-3	-2	0.2	1.2	-4.6*
Cc1oc2ccc(O)c(CN3CCOCC3)c2c1C(=O)c1ccc(Cl)cc1	-0.38	-5	24	0.88	1.4	-4.4*
Cc1ccc2cc(C(c3nnnn3CC3CCCO3)N3CCc4ccccc4C3)c(=O)[nH]c2c1 (stereo not drawn)	0.06	-13	42*	0.37	1.5	0.047
CCOC(=O)c1oc2ccccc2c1NC(=O)c1ccc(Cl)s1	.	1	0	-2.4*	1.1	-1.4
CC(=O)Nn1c(-c2ccccc2)cc2ccccc21	0.15	6	-2	0.024	0.9	.
O=C1c2ccccc2C(=O)N1CCCCCc1nc(-c2ccccc2)no1	-0.0079	8	49*	-1.1	0.8	-1.4
CC(=O)N1CCCc2ccccc21	.	-8	-5	-0.28	1	0.78
CCC(C)[C@H]1CN=C(N)N1CCc1cccc(F)c1 (stereo partly drawn)	.	.	.	0.4	.	-0.75
O=C(NCc1ccco1)C(c1cccs1)N(C(=O)C1COc2ccccc2O1)c1cccc(O)c1 (stereo not drawn)	.	-7	19	0.7	1.3	-8.6*
COc1cccc(-c2nc(N3CCN(c4ccccc4)CC3)c3ccccc3n2)c1O	.	3	11	2.1	1.2	0.21
O=C([C@H](Cc1ccccc1)NS(=O)(=O)c1ccc(Cl)cc1)N1CC[C@@]2(O)CCCC[C@H]2C1	.	-2	3	1.9	1.3	-3.3*
CCOC(=O)N1CCN(C(=O)c2cccn3c(=O)c4sccc4nc23)CC1	-0.051	5	8	-0.34	1.1	0.19
CCOC(=O)C1CCCN(C(=O)c2cc(-c3ccccc3)on2)C1 (stereo not drawn)	-0.1	-3	1	0.77	1.3	0.66
Cc1cc(NS(=O)(=O)c2ccc(NC(=O)c3cc(-c4cccnc4)nc4ccc(Cl)cc34)cc2)no1	.	-6	35*	0.65	1.1	-0.17
Cc1ccc(C)c(-c2cc(C(=O)NCc3cccs3)c3ccccc3n2)c1	.	-16	9	-1.5	1.1	-1.1
O=C(NC1CCCCC1)NC1CC2CCC(C1)N2Cc1nnnn1Cc1ccc2c(c1)OCO2 (stereo not drawn)	.	7	14	.	1.4	.
Cc1nnc2n1NC(c1ccc(Cl)cc1)C(C(=O)N(C)C1CCCCC1)S2 (stereo not drawn)	-0.45	22	0	0.52	2.2*	-0.32
c1nc(NCCN2CCOCC2)c2c3c(sc2n1)CCCCC3	1.7	-11	14	0.51	1.1	1.4
SMILES	D1 allo mod	PostGolgi yeast	PostGolgi ctrl	hDAT+cocaine	PLAP activator	Cav3 T inh
Cc1ccc2oc(=O)c3cc(C(=O)N4CCN(C(=O)c5ccco5)CC4)sc3c2c1	0.46	.	.	.	.	.
CSc1nc2c(c(=O)n1-c1ccc(C)cc1)SCC2	-0.51	2	23	0.13	1.2	.
Cc1ccc(S(=O)(=O)NC(CC(C)C)C(=O)Nc2nccs2)cc1 (stereo not drawn)	.	-7	8	-0.24	2.2*	.
CCCCc1ccc(N2C(=O)[C@@H]3C(CC(N)=O)NC4(C(=O)Nc5ccc(F)cc54)[C@@H]3C2=O)cc1 (stereo partly drawn)	.	3	17	0.88	1.6	0.2
Cc1ccc(CNc2nc3ccccc3s2)s1	-2.4*	-5	6	0.033	0.9	-0.76
Cc1cc(C)cc(OCc2nnc(SCC(=O)OC(C)C)o2)c1	.	-8	4	0.031	1.2	-2.9
Cc1ccc(NC(=O)CN(C)S(=O)(=O)c2cccc3nsnc23)cc1	-5.4*	4	8	-1.4	0.8	1.3
Cc1ccc(S(=O)(=O)NC(CC(=O)n2nc(C)cc2C)c2ccccc2)cc1 (stereo not drawn)	.	-5	35*	-1.4	1.1	-6.3*
COc1ccc(CCNC(=O)C2CCN(Cc3nc(-c4ccc(Cl)cc4)oc3C)CC2)cc1OC	-2.3	.	.	.	.	.
O=C(O)c1ccccc1OCCOc1ccccc1C(=O)O	0.12	-8	44*	0.24	0.8	-0.58
CCN(Cc1ccccc1)C(=O)CSc1nc(C)cc(C)c1C#N	-0.75	10	35*	-0.03	0.9	-4.1*
COc1ccc(COc2cc(-c3cccc(OC)c3)nc3ccc(N)cc23)cc1	.	.	.	0.032	.	-0.13
Cc1ccc(N(C)C(=O)c2ccc3c(Cl)c4c(nc3c2)CCC4)cc1C	.	.	.	0.81	.	-5.5*
COc1cc(CCN2C(=O)c3cccc4cccc(c34)C2=O)c(S(=O)(=O)NCCCO)cc1OC	.	0	0	-0.89	1.1	-0.14
CNc1ccc(C(O)(C(F)(F)F)C(F)(F)F)cc1C(O)(C(F)(F)F)C(F)(F)F	0.36	-2	11	1.9	1	-7.1*
COc1nc(Nc2cccc(C)c2)nc(N2CCCCC2)n1	0.099	5	36*	.	0.9	.
O=C(Nc1cc(Cl)ccc1O)C1CCCO1 (stereo not drawn)	-0.22	-2	38*	0.42	0.9	-0.0091
O=C(O)C1CC(=O)N(c2ccc(Br)cc2)C1 (stereo not drawn)	0.49	-7	42*	0.34	1	0.54
COc1ccc(CCNC(=O)c2ccncc2)cc1OC	0.076	8	-1	0.21	1.2	0.02
O=C(NC1CCCCC1)C1CCN(S(=O)(=O)N2CCOCC2)CC1	-0.13	-2	4	0.32	1	0.99
Cc1csc(NC(=O)c2nc3nc(C)cc(C)n3n2)n1	-0.68	-5	5	0.54	2.1*	0.68
COc1ccc(C(=O)/C=C(/C)N(C)C)cc1	.	-7	5	0.39	0.8	-0.62
OC(COc1c(Cl)cc(Cl)cc1Cl)CN1CCCCC1 (stereo not drawn)	-2.6	0	0	-0.59	1.7	-2.9*
CC1(C)Cc2c(c(-c3ccccc3)nc3[nH][nH]c(=O)c23)CO1	.	4	17	0.26	1	0.88
